The text below walks through data of PubChem BioAssay AID1347071 (National Center for Advancing Translational Sciences (NCATS), 2019).

Out of some 410,000 compounds screened, about 260 (0.063%) were called active. Entries that show only a call come without a potency. About 2% were inconclusive and are not listed. The call rests on the fitted dose curve; in most records, active means well fitted activation curve with a large enough effect; inconclusive means small, poorly fitted or top-dose-only effect; inactive means no such curve, though single readings can be large or run the other way. The full list was thinned out, with actives kept by preference.

The nature of this assay: qHTS for compounds that reverse cellular toxicity of Amyloid beta (A-beta) peptide in yeast: Primary Screen. Further: nearly all actives have a fitted effect of over 55% in size. The following applies: yeast expressing A-beta42, growth rescue, OD600, 48 h; series mostly up to 46.1 µM. The source says:
The A-beta peptide is produced by the processing of the amyloid precursor protein (APP) by two proteases, beta and gamma secretases. […] A-beta42 is regarded as the most amyloidogenic form due to its hydrophobicity; however, precisely how A-beta42 induces neurotoxicity is unclear. To understand further this biology and its potential therapeutic implications for human neurodegenerative disease, a quantitative high-throughput screen for compounds that reverse the cellular toxicity of the A-beta peptide was developed. A yeast based screen was used because it recapitulates the salient feature of protein mis-folding disorder accurately. This cell-based phenotypic screen provides a significant, unbiased advantage by letting the compounds and models inform us which proteins or pathways are most relevant. The ideal chemical candidates would therefore have activity in both our primary yeast and secondary neuronal toxicity assays, as well as in mouse models. They will be valuable tools for dissecting diverse protein homeostasis pathologies and could potentially become the focus for future pre-clinical development. For this luminescence assay, inhibition of A-beta rescues the toxic effect in the yeast cell, resulting in increase of signals and the desired phenotype of "Activator". This screen is run against the Molecular Libraries Small Molecule Repository (MLSMR) and the NCGC Sytravon Library Collection.
NIH Chemical Genomics Center [NCGC]
NIH Molecular Libraries Probe Centers Network [MLPCN]
Assay Submitter (PI): Susan Lindquist, Whitehead Institute, Massachusetts Institute of Technology
[1] Vassar R,et al (1999). Beta-secretase cleavage of Alzheimer's amyloid precursor protein by the transmembrane aspartic protease BACE. Science. 286: 735-741.
[2] Yan R, et al (1999). Membrane-anchored aspartyl protease with Alzheimer's disease beta-secretase activity. Nature. 402: 533-536.
Two and a half microliter / well of yeast growth medium were dispensed in a 1536 assay plate. Compounds were pinned using the Kalypsys robotic system followed by addition of 2.5 uL / well yeast solution. The assay plates were incubated at 30 C. After 48 hr, the absorbance signal at 600 nm was obtained using the PerkinElmer ViewLux plate reader to assess yeast growth. The data was normalized to the positive control of an equimolar mixture of ferric chloride (FeCl3) and clioquinol and to the negative control DMSO.
For orientation: In qHTS, concentration-response curves come from the screen itself.
For `CCS(=O)(=O)N1CCC(n2c(C)nc3cccnc32)CC1`, the Potency result was “inactive”.

For the molecule `CCOc1ccc(CNC(=O)c2cc(=O)[nH]c3ccc(S(=O)(=O)N4CCCCC4)cc23)cc1`, the Potency result is “inactive”.

Consider `CCOc1ccc(CNC(=O)c2cccc(Nc3nc4ccccc4n4nnnc34)c2)cc1OC`, for which the Potency result was “inactive”.

Regarding `COc1cc(-c2noc(-c3ccc(N4CCCC4)c([N+](=O)[O-])c3)n2)cc(OC)c1OC`, the Potency entry was “inactive”.

Consider `O=C(NC1CC(=O)N(c2ccc(Cl)cc2)C1)C1CCCC1` (configuration not stated), for which the Potency result is “inactive”.

For `CN(Cc1ccccc1)C(=O)c1cc2c(=O)n(C)c3ccccc3c2s1`, the Potency result is “inactive”.

For the molecule `CCOC(=O)c1ccccc1NC(=O)c1nn(-c2ccc(OC)c(Cl)c2)c(=O)c2c1c1ccccc1n2C`, the Potency result was “inactive”.

Take `O=S(=O)(Nc1ccc2nc(-c3cccc(Cl)c3)oc2c1)c1ccccc1`: the Potency entry is “inactive”.

For `Cc1ccc(-n2nnnc2CNC(=O)c2ccccc2C)cc1C`, the Potency entry is “inactive”.

Take `COc1ccc(OC)c(-c2noc(N3CCN(c4cc(Cl)ccc4C)CC3)n2)c1`: the Potency result is “inactive”.

As for `O=C(NC1(C(F)(F)F)N=C(c2ccccc2)N(C2CCCCC2)C1=O)c1ccccc1F` (configuration not stated), the Potency entry was “inactive”.

As for `Cc1cc2n(n1)C(c1cc(C(C)(C)C)c(O)cc1O)Nc1ccccc1-2` (configuration not stated), the Potency result is “inactive”.

Take `Cc1cccc(N2CCN(C3=C(c4ccccc4)C(=O)c4ccccc43)CC2)c1C`: the Potency result is “inactive”.

Take `Cc1ccc(C)c(Nc2nnc(-c3ccc(C)c(S(=O)(=O)N4CCCCC4)c3)c3ccccc23)c1`: the Potency entry is “inactive”.

Regarding `CCOC(=O)c1ccc(NC(=O)Cn2cc(S(=O)(=O)Cc3ccccc3F)c3ccccc32)cc1`, the Potency entry is “inactive”.

`CCOC(=O)c1ccc(NC(=O)c2c(NCc3cccc(OC)c3)sc3c2CCC3)cc1`: the Potency entry was “inactive”.

On to `Cc1ccc(C(=O)CSc2nc(-c3ccccc3)nc3c2CCCC3)c(C)c1`, for which the Potency result is “inactive”.

For `Cc1nn(-c2ccc(F)cc2)c(-n2cccc2)c1C(=O)N1CCN(c2ccccc2)CC1`, the Potency result was “inactive”.

Turning to `CCn1cc(C(=O)N2CCN(c3cc(C)ccc3C)CC2)c(=O)c2cc(S(=O)(=O)N(C)C3CCCCC3)ccc21`, the Potency entry was “inactive”.

In the case of `CC1=C(C(=O)OCc2ccc(C)cc2)C(c2c(Cl)cccc2Cl)CC(=O)N1` (configuration not stated), the Potency result was “inactive”.

In the case of `Cc1ccc(-c2nc3ccccn3c2Nc2c(C)cccc2C)o1`, the Potency entry is “inactive”.

As to `Cc1cccc(-n2ccnc2SCC(=O)Nc2cccc3ccccc23)c1C`, the Potency result is “inactive”.

As for `COCCn1c(CCC(=O)Nc2cc(C)ccc2C)nc2cccnc21`, the Potency entry was “inactive”.

As for `CCCn1c2ccccc2c2cnn(CC(=O)N3CCCC(C(=O)OCC)C3)c(=O)c21` (configuration not stated), the Potency entry was “inactive”.

Turning to `Cc1ccc2nc(COc3cccc(NC(=O)c4cccc(Cl)c4)c3)cc(=O)n2c1`, the Potency result was “inactive”.

As for `Cc1ccc(CNS(=O)(=O)c2ccc(-c3cc(C(F)(F)F)on3)s2)cc1`, the Potency result is “inactive”.

Consider `Cc1ccc(NC(=O)c2nc(S(=O)(=O)Cc3cccc(C)c3)ncc2Cl)cc1`, for which the Potency result was “inactive”.
